# Target: DUSP22
# Experiment: pooled miR-30 sensor sort-seq; sequence = guide strand
# Conditions: shRNA
# Also: reference of the scale not given here.
row,Sequence,sensor-assay potency score (higher = more potent)
1,TTCACAGGAAGCAATCACGAGC,-0.769
2,TACTTAAACTCTATGTTGCTTT,-0.452
3,TTAGTTCTCAACATAAACATGA,-0.0599
4,TCTTCCTTCAGCCACTGCCGAT,-1.53
5,ATACTGATGGACCTCATGCTTC,-1.22
6,TTCTTTGAAATGTCTTGTCAGG,-0.54
7,TTTCTTTGAAATGTCTTGTCAG,-0.0889
8,AATATGTGTCACCTTGTTCTTG,-0.44
9,ATATGTGTCACCTTGTTCTTGC,0.858
10,TTAACGAAAACATAGAGCTTTC,-0.995

# Target: DUSP3
# Experiment: as above
# Conditions: shRNA
row,Sequence,sensor-assay potency score (higher = more potent)
1,TAGTCTGTCATTGAGCTGGCAG,-0.572
2,TTGCCCACGTAGATCCGCGGGG,-0.843
3,TTCTTTTGAGCCAAAGCCTGGT,-0.51
4,ATTGGTGTTGACGTGCATGAAG,-1.24
5,TTGAACTCCTGTGTGTCGTTGG,0.854
6,TCTGTCATTGAGCTGGCAGAGC,-1.17
7,TTGTAGAAGTTGGCATTGGTGT,-0.415
8,TTGACGTGCATGAAGGACCTGC,0.645
9,TTCTGCCGCATCATGAGGTAGG,-0.351
10,TGTGATGCCGGAGTCCTTGTAG,0.0865
11,TCAATGAAGTCGGCAGCCCTTT,-0.941
12,TTCAAAGTAAGCGCTGAGGTTG,-0.662
13,TATGTGATGCCGGAGTCCTTGT,-1.17
14,TCGTTGAGATCCTGCACCGAGA,-1.55

# Source: the OligoGym collection
